Bioassay records as filed in PubChem BioAssay.
Only a selection was taken, and hits are over-represented in it overall.
KAT2A inh: qHTS Assay for Inhibitors of GCN5L2. GCN5L2 HAT assay, ThioGlo1 CoA-SH fluorescence. Potency, µM (doses to about 58.9 µM), for the others: at the highest dose activity change, negative = inhibition, most hits filed as inhibitors. AID 504327, 2011. 0.21% of 390,000 active. Histone acetyltransferase KAT2A (Homo sapiens), Q92830
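Free CoA generated was detected with ThioGlo1 (50uM) fluorescence at Ex340nm/Em540nm, read immediately and after 20 min at room temperature. Enzyme, 20 nM in HEPES pH 7.5 buffer, saw compounds 15 min before adding 75uM H3(1-25) peptide and 70uM acetyl-CoA.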
APEX1 inh: qHTS Assay for Inhibitors of the Human Apurinic/apyrimidinic Endonuclease 1 (APE1); DNA repair nuclease/redox regulator APEX1 (Homo sapiens), P27695; recombinant APE1, TAMRA/BHQ-2 abasic DNA cleavage fluorescence; Potency, µM (titrated, usually from 65.8 µM), without a hit: at the top dose activity change, negative = inhibition, most hits filed as inhibitors; 0.35% of 350,000 active; AID 2517, 2012;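 also: plate controls were vehicle for no effect and reference inhibitor for full effect; nearly all actives have a fitted effect of over 55% in size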
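Activity was derived from the fluorescence gain between first and third kinetic reads (60 s intervals, ex 525/em 598 nm) after 50 nM THF-abasic TAMRA/BHQ-2 duplex was added to 0.75 nM APE1 preincubated 15 min with compound.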
JMJD2E inh: qHTS Assay for Inhibitors of Human Jumonji Domain Containing 2E (JMJD2E) | Lysine-specific demethylase 4E (Homo sapiens), B2RXH2 | JMJD2E catalytic domain, FDH-coupled NADH fluorescence (FDH is formaldehyde dehydrogenase) | Potency, µM (doses to about 57.1 µM), without a hit: at the top dose activity change, negative = inhibition, hits mostly inhibitors | 1.6% of 230,000 active; active = well fitted inhibition curve with a large enough effect, not every such curve was filed as active; inconclusive = small, poorly fitted or top-dose-only effect, or another doubt; inactive = no such curve, though single readings can be large or run the other way;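 also: 0% = wells with enzyme and -100% = buffer wells without enzyme; nearly all actives have a fitted effect of over 50% in size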
TDP1 inh: qHTS Assay for Inhibitors of Tyrosyl-DNA Phosphodiesterase (TDP1) | recombinant TDP1, AlphaScreen DNA substrate cleavage | 0.28% of 350,000 active | Tyrosyl-DNA phosphodiesterase 1 (Homo sapiens), Q9NUW8 | AID 485290, 2010 | Potency, µM (top dose mostly 130 µM), for the others: at the top dose activity change, negative = inhibition, actives largely listed as inhibitors; also: nearly all actives have a fitted effect of over 40% in size
Target sequence (Q9NUW8 whole entry, looked up): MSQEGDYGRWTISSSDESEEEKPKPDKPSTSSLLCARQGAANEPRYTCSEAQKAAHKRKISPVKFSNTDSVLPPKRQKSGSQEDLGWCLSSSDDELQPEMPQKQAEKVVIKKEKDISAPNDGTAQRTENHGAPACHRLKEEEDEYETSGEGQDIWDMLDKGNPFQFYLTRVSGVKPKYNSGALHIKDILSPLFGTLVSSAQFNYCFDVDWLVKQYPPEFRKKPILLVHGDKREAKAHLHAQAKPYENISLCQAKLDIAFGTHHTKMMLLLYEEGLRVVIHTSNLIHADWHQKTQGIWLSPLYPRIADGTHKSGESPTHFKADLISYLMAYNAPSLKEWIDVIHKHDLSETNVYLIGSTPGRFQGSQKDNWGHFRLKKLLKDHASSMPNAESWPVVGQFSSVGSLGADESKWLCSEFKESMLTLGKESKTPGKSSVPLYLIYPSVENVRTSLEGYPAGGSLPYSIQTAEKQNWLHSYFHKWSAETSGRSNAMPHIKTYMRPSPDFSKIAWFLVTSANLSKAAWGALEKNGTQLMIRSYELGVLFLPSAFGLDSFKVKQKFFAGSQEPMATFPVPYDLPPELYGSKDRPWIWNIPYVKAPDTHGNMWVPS
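Recombinant E. coli-expressed Tdp1 (1 nM) preincubated with compound 15 min at RT, then 5'-biotin/3'-phosphotyrosine-FITC DNA substrate (15 nM) added for 5 min. AlphaScreen beads (10 ug/ml) added, 10 min RT; tyrosine-FITC cleavage read as signal loss.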
BLM inh-1: qHTS Assay for Inhibitors of Bloom's syndrome helicase (BLM); recombinant BLM DNA unwinding, fluorescence dequenching; Potency, µM (series often up to 56.1 µM), inactives show at the top dose activity change, negative = inhibition, hits mostly inhibitors; 0.2% of 350,000 active; AID 2528, 2010;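 also: plate controls were vehicle for no effect and no enzyme for full effect; nearly all actives have a fitted effect of over 35% in size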
RECQ1 inh-1: qHTS Assay for Inhibitors of RecQ-Like Dna Helicase 1 (RECQ1); 0.54% of 240,000 active; ATP-dependent DNA helicase Q1 (Homo sapiens), P46063; Potency, µM (doses to about 57.3 µM), without a hit: at the top dose activity, negative = inhibition, hits mostly inhibitors; AID 2549, 2010; RECQ1 DNA unwinding, red fluorescence kinetic read;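 also: plate controls were vehicle for no effect and no enzyme for full effect; nearly all actives have a fitted effect of over 30% in size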
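50 nM RECQ1T1 preincubated 15 min with compound in Tris pH 8.0 buffer with MgCl2, DTT, Tween-20 and 2.5 ug/ml poly(dI-dC); started with 200 nM TAMRA/BHQ-2 forked duplex and 2 mM ATP. Unwinding read as fluorescence (525/598 nm), two reads 2 h apart.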
BLM inh-2: qHTS Confirmation Assay for Inhibitors of Bloom's syndrome helicase (BLM) | 40% of 220 active | AID 2585, 2010 | Potency, µM, without a hit: max response, negative = inhibition, most hits filed as inhibitors | shares compounds with BLM inh-1 | BLM DNA unwinding, fluorescence quenching, biochemical;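 also: strand separation dequenches TAMRA so unwinding raises red fluorescence; series mostly up to about 69 µM; nearly all actives have a fitted effect of over 45% in size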
RECQ1 conf: Confirmation qHTS Assay for Inhibitors of RecQ-Like Dna Helicase 1 (RECQ1) | RECQ1 helicase DNA unwinding, fluorescence | shares compounds with RECQ1 inh-1 | Potency, µM (highest dose often 229 µM), without a hit: at the top dose activity change, negative = inhibition, usual class: inhibitors | 28% of 610 active; also: nearly all actives have a fitted effect of over 45% in size
ADP FP counter: Counterscreen for RECQ1 Inhibitors: ADP Fluorescence Polarization Displacement Assay; 27% of 530 active; Potency, µM (top dose mostly 228 µM), without a hit: top-dose activity change, negative = inhibition, actives largely listed as inhibitors; shares compounds with RECQ1 inh-1; AID 2711, 2010; ADP fluorescence polarization displacement counterscreen; also: nearly all actives have a fitted effect of over 45% in size
RECQ1 inh-2: Confirmation qHTS Assay for Inhibitors of RecQ-Like Dna Helicase 1 (RECQ1) - Round 2 Cherry Picks | shares compounds with RECQ1 inh-1 | recombinant RECQ1 DNA unwinding, red fluorescence | Potency, µM (highest dose often 119 µM), without a hit: at the highest dose activity, negative = inhibition, hits mostly inhibitors | 15% of 1,100 active | AID 504841, 2011; also: nearly all actives have a fitted effect of over 50% in size
* marks the source's active call; other numbers are inactive results; i = inactive; ? = inconclusive; nt = no result given; [ ] = remark or other dose. Unless noted, calls follow the shape of the dose curve; as a rule, active = well fitted curve in the direction sought with a large enough effect; inconclusive = small, poorly fitted or top-dose-only effect, or another doubt; inactive = no such curve, though single readings can be large; an effect the other way counts as inactive or inconclusive. Unless noted, % is scaled to controls: 0 for no effect and ±100 for the full control effect; potency is read from the fitted curve at half-maximal effect.

SMILES	KAT2A inh	APEX1 inh	JMJD2E inh	TDP1 inh	BLM inh-1	RECQ1 inh-1	BLM inh-2	others
COc1ccc2c(c1)O/C(=C\c1ccco1)C2=O	-0.3%	?	?	11.6%	2.5%	?	nt	RECQ1 inh-2=-8.3%
CC(C)NC[C@H](O)COc1cccc2ccccc12	-3.7%	1.5%	-14.3%	4.9%	38.4%	1.5%	nt
CC(C)(O)C#CC#CCN1CCOCC1	1.8%	14.0%	3.6%	0.0%	-3.6%	?	nt	RECQ1 inh-2=-9.1%
c1ccc2oc(-c3[nH]ncc3CN3CCSCC3)cc2c1	1.0%	-1.4%	0.9%	nt	-1.1%	?	nt	RECQ1 inh-2=1.7%
O=C(N/N=C/c1ccc(F)cc1)c1cc(-c2ccco2)nc2ccccc12	?	4.47µM*	?	nt	8.91µM*	10µM*	18.2µM*	RECQ1 conf=39.8µM*;ADP FP counter=?
CN1CCN(c2ccc(Nc3c4ccccc4nc4ccccc34)cc2)CC1	-4.7%	22.4µM*	nt	20.7%	20µM*	12.6µM*	32.4µM*	RECQ1 conf=11.2µM*;ADP FP counter=35.5µM*
O=C1OCCN1C(=O)[C@H]1[C@H](c2ccccc2)C(c2ccccc2)=NN1c1ccc(Br)cc1	?	-7.0%	nt	-8.7%[56.1 µM]	-25.7%[75.6 µM]	-19.5%	nt
Cc1ccc2sc(NC(=O)c3ccc4c(c3)OCCO4)nc2c1C	-14.8%	nt	nt	8.1%	-9.7%	nt	nt
COCc1nc2ccccc2n1Cc1ccc(C(C)(C)C)cc1	-6.5%	nt	nt	-1.9%	-4.5%	nt	nt
O=C(O)COc1ccc(/C=N/NC(=O)c2ccc(-c3csc(Nc4ccc(Cl)cc4)n3)cc2)cc1	-15.5%	3.55µM*	?	nt	3.55µM*	11.2µM*	8.13µM*	RECQ1 conf=7.08µM*;ADP FP counter=?
Cc1ccccc1NC1=C/C(=N\S(=O)(=O)c2ccc(C(=O)O)cc2)c2ccccc2C1=O	-2.4%	-7.9%	nt	4.6%[0.0935 µM]	7.08µM*	nt	11.5µM*
CN(C)c1ccc(/C=C/c2ccc3c4ccccc4ccc3[n+]2-c2ccccc2)cc1	-5.8%	-2.7%	?	14.7%	?	20µM*	68µM*	RECQ1 conf=22.4µM*
O=C(C[C@@H]1C/C=C\C[C@H](Cc2ccc(F)cc2)C(=O)OCCNC1=O)NCCO	-5.2%	4.5%	nt	0.0%	nt	nt	nt
C=C(c1ccc(C(=O)O)cc1)c1cc2c(cc1C)C(C)(C)CCC2(C)C	6.31µM*	nt	nt	nt	?	nt	68µM*	RECQ1 conf=?
O=C(NC(Cc1ccccc1)C(=O)O)/C(=C/c1ccco1)NC(=O)c1cccc([N+](=O)[O-])c1 (stereo unspecified)	-9.6%	-9.7%	-6.5%	-8.1%	-1.5%	i	nt	RECQ1 conf=4.5%;ADP FP counter=-3.7%
N#Cc1c(-n2ncnc2-c2ccccc2Cl)sc2c1CCCCC2	-3.1%	nt	nt	-0.4%[12.3 µM]	-6.5%	nt	nt
CC1OC(OC2C(OC3C(O[C@H]4CC[C@]5(C)C6C=C[C@]78OC[C@@]9(CC[C@@H](C)[C@H](C)C97)[C@H](O)C[C@@]8(C)[C@]6(C)CC[C@H]5C4(C)C)OC(C)C(O)C3O)OC(CO)C(O)C2O)C(O)C(O)C1O (stereo partly specified)	-4.7%	-15.5%	-11.3%	-1.2%	-9.6%	i	nt
O=C(OCC#CCSc1nnc(-c2cc3ccccc3cc2O)o1)c1ccc(F)cc1	nt	nt	nt	-2.3%	nt	nt	nt
Oc1ccc(Cl)cc1C1C=C(c2ccc3c(c2)OCO3)NC(c2cc(Br)ccc2F)N1 (stereo unspecified)	nt	nt	nt	3.0%	nt	nt	nt
Cc1c(P(=S)(c2ccccc2)c2ccccc2)c2ccccc2n1CCc1ccccc1	nt	nt	nt	-0.3%	nt	nt	nt
CC(=O)N[C@H](CS)C(=O)O	5.4%	6.1%	?	7.7%	-8.4%	i	nt
Cc1nc2c(ccc3nc(NC(=O)c4ccc5c(c4)OCCO5)sc32)s1	-2.8%	-2.8%	?	nt	-24.3%	20µM*	30.4µM*	ADP FP counter=44.1%[91.9 µM];RECQ1 inh-2=44.7µM*
CN1CCc2c(sc(NC(=O)c3cc4cc([N+](=O)[O-])ccc4s3)c2C(N)=O)C1	-20.7%	-2.7%	-4.5%	0.0%	28.2µM*	?	28.9µM*
O=C(O)c1ccc(S(=O)(=O)/N=C2\C=C(Nc3ccccc3F)C(=O)c3ccccc32)cc1	-9.5%	17.1%	nt	12.3%	8.91µM*	nt	16.2µM*
COc1ccc(Br)cc1C1NC(c2ccc3c(c2)OCO3)=CC(c2cc(Cl)ccc2O)N1 (stereo unspecified)	nt	nt	nt	3.5%	nt	nt	nt
CCC(C)n1c(NC(=O)c2ccccc2)c(C#N)c2nc3ccccc3nc21 (stereo unspecified)	-17.9%	-3.6%	?	-5.3%	10µM*	-13.4%	?
N#C/C(=C\c1ccc(N2CCOCC2)o1)c1nc2ccccc2[nH]1	-28.7%	?	?	12.1%	22.4µM*	31.6µM*	?	RECQ1 inh-2=?
CCn1cc(C(=O)OCC(=O)Nc2c(C)n(C)n(-c3ccccc3)c2=O)c(=O)c2ccc(C)nc21	-7.2%	0.0%	1.6%	0.0%	-1.3%	i	nt	RECQ1 conf=10.8%;ADP FP counter=?
O=C(O)c1cccc(-n2cccc2/C=C2/NC(=O)N(c3ccc(Cl)cc3)C2=O)c1	8.91µM*	2µM*	?	0.0398µM*	3.55µM*	31.6µM*	14.5µM*	RECQ1 conf=?
Cc1ccc(SCc2cc(=O)c3c(=O)n(-c4ccccc4)[nH]c3[nH]2)cc1	?	?	?	11.0%	15.8µM*	?	4.9%	RECQ1 inh-2=-6.9%
